ST2 IL33 inh – blocks human ST2 binding to IL-33. Q01638. AlphaLISA ST2-Fc/biotin-IL-33 interaction, 1 h. inhibition, % for hits at 17 µM. hit rate 2.3% among 78,000; in the data active = inhibition above about 30%
Target sequence (Q01638 whole entry, looked up): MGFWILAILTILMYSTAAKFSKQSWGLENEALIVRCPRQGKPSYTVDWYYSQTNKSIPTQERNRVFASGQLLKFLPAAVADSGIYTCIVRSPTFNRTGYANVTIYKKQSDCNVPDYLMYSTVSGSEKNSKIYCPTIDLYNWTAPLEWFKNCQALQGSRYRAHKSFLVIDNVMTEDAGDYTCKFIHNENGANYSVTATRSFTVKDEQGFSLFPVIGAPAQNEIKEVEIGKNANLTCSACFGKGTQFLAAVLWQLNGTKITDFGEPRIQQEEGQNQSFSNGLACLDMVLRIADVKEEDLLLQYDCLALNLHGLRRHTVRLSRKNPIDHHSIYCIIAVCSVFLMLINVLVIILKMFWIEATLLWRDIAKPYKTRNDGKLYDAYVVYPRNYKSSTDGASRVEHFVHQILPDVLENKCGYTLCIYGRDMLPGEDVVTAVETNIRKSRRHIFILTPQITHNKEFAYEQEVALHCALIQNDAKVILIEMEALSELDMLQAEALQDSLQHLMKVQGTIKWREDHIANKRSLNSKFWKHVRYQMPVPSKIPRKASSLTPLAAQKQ
* = called active by the depositor; i = inactive; ! = not active in a repeat. This excerpt belongs to a sample that is enriched for hits.

SMILES | ST2 IL33 inh
CCOC(=O)C1C(=O)C=C(c2cccs2)CC1c1ccccc1OCC (stereo not drawn) | i
CCCNC(=O)c1sc2c(Cl)c(OC)ccc2c1Cl | 53%*
Cc1cccc(OCCOCCOc2ccc(/C=C3\C(=O)NN(c4ccccc4)C3=O)cc2)c1 | 34%*
c1cncc(-c2nc3sc(-c4cccnc4)nc3s2)c1 | i
Cc1cc(NC(=O)CSc2c3c(nc4cc(Cl)ccc24)CCCC3)no1 | i
COc1cccc(OC)c1C(=O)Nc1cccc(C)c1 | i
CSc1oc(-c2ccc(F)cc2)nc1S(=O)(=O)c1ccc(C)cc1 | i
CN1CC2(CCN(C(=O)CCOc3ccccc3)C2)OC1=O (stereo not drawn) | i
CC(C)C1CN(C(=O)c2ccc(N3CCCC3=O)cc2)CCCN1CC1CC1 (stereo not drawn) | i
CCCN(CCO)Cc1ccc(OCC)cc1 | i
O=C(Nc1ccc2oc(-c3ccccc3)nc2c1)c1cccc([N+](=O)[O-])c1 | i
Nc1nonc1-c1noc(COc2ccc(F)cc2)n1 | i
Cc1ccc(F)cc1CNC1CCc2c(c(C(=O)N(C)Cc3ccco3)nn2C)C1 (stereo not drawn) | i
Clc1cccc(NC2CCOCC2)c1N1CCCC1 | i
CC1=CC(C)(C)N(C(=O)C(C)N2C(=O)c3ccccc3C2=O)c2cc(C)c(C)cc21 (stereo not drawn) | i
O=c1/c(=C\c2ccc(-c3ccccc3[N+](=O)[O-])o2)sc2nc3ccccc3n12 | i
COc1cc(CN2CCN(c3ccccc3F)CC2)cc([N+](=O)[O-])c1O | i
CN1CCN(CCn2c(C(C)(C)C)cn3c4ccccc4nc23)CC1 | i
CCOC(=O)C1=C(c2ccccc2)Nc2ncnn2C1c1ccc(Br)cc1 (stereo not drawn) | i
O=C(CCCc1cccs1)NC1CCCN(C2Cc3ccccc3C2)C1 (stereo not drawn) | i
CC(=O)c1ccc(OC(=O)N2CCCCC2)cc1 | i
O=C(CSc1nnc(-c2ccccc2)o1)c1ccc(Br)cc1 | i
COc1ccc(-c2cc(C(=O)Nc3sc4c(c3C#N)CCC4)no2)cc1 | i
COc1cc(/C=C2\SC(c3ccccc3)=NC2=O)cc(Br)c1O | 40%*
COC(=O)C1=C(NC(=O)c2ccc(Cc3ccccc3)cc2)CCS1 | 31%*
SMILES | ST2 IL33 inh
COc1ccc2oc(=Nc3ccc(Cl)cc3Cl)c(C(=O)NC(C)=O)cc2c1 | 33%*
Cc1cccc(N(CC(=O)Nc2ccccc2Cl)S(=O)(=O)c2ccccc2)c1C | i
Cc1sc(N=Cc2ccc(Br)cc2)c(C#N)c1C | 55%*
CN1CCN(C(=O)CC[C@@H]2CNC(=O)[C@@H]3C[C@H](NC(=O)Nc4ccccc4)CN23)CC1 | i
COc1ccc(S(=O)(=O)N=C2C=C(Nc3ccc(C)cc3)C(=O)c3ccccc32)cc1 | 92%*
Cc1cc(Br)ccc1OCC(=O)Nc1ccc2c(c1)OCCO2 | i
Cc1ccc(C)c(NS(=O)(=O)c2ccc(NC(=O)c3ccccc3C)cc2)c1 | i
CC1=C(C(=O)OC2CCCCC2)C(c2cccs2)n2ncnc2N1 (stereo not drawn) | i
CC1CCCCC1NC(=O)C1CCCN(S(=O)(=O)c2cnc[nH]2)C1 (stereo not drawn) | i
Cc1ccccc1-c1nc2cc(N=Cc3cc([N+](=O)[O-])c(O)c([N+](=O)[O-])c3O)ccc2o1 | i
O=[N+]([O-])c1cc2c(cc1C=Nc1ccc(Cl)c(C(F)(F)F)c1)OCO2 | i
O=C1C=CC(=O)C(C2=C3C(=O)N(CCc4ccccc4)CC(=O)N3CCC2)=C1 | 38%*
COc1cc(OC)c(C2C(C#N)=C(N)Oc3n[nH]c(-c4ccc(C)cc4)c32)cc1OC (stereo not drawn) | i
CCOc1cc(/C=C(\C#N)c2nc(-c3ccc(OC)c(OC)c3)cs2)ccc1O | i
CNC(=O)C1CCC(Cn2c(=O)c3sccc3n(CC(=O)Nc3ccccc3OC)c2=O)CC1 (stereo not drawn) | i
Cc1cccc2oc(-c3cccc(N=Cc4cc([N+](=O)[O-])cc([N+](=O)[O-])c4O)c3)nc12 | i
CCn1c2ccccc2c2cc(/C=C/[N+](=O)[O-])ccc21 | 38%*
O=C(c1cc([N+](=O)[O-])ccc1N1CCOCC1)N1CCOCC1 | i
CNc1nc2c(c(=O)[nH]c(=O)n2C)n1Cc1ccc(F)cc1 | i
Cc1cc(=O)[nH]c(NCCNC2CCC3(CCNCC3)CC2)n1 | i
CCOC(=O)Cn1c(=O)n(-c2ccc(C)c(C)c2)c2nc(-c3ccc(F)c(F)c3)nc(C(N)=O)c21 | i
CSCCC(=O)N1CCCC(N2CCN(c3ccccc3F)CC2)C1 (stereo not drawn) | i
CC1=NN(c2ccccc2)C(=O)/C1=C\c1ccc(N2CCOCC2)cc1 | 40%*
Cc1c(F)cccc1NC(=O)c1ccc(Cl)cc1 | i
Cc1cc(Br)ccc1OCC(=O)NCCN1CCOCC1 | i
SMILES | ST2 IL33 inh
Nc1ccnn1-c1ccccc1 | i
O=C(Cc1ccc(O)c(Cl)c1)N1C[C@H]2C[C@H](O)[C@H](O)C[C@H]2C1 | i
O=C(Nc1cccc([N+](=O)[O-])c1)c1cc(I)ccc1Cl | i
CCCCN(CC)CCCNC(=O)c1cc2cc3ccc(OC)cc3nc2o1 | i
Nc1cc2c3c(cccc3n1)C(=O)c1ccccc1-2 | 34%*
CCC1CCCCN1C(=O)c1coc(CN2CCN(c3ncccn3)CC2)n1 (stereo not drawn) | i
COc1ccccc1-c1cccc(C(=O)N2CCCC(O)(CO)CC2)c1 (stereo not drawn) | i
COc1cccc([C@@H]2C[C@H](NC(C)=O)C[C@H](Cc3ccccc3)O2)c1F | i
Cc1ccccc1C(=O)N1CCN(c2ccc([N+](=O)[O-])c(N3CCOCC3)c2)CC1 | i
Cc1nnsc1CN(C)Cc1ccccc1-c1ccco1 | i
O=[N+]([O-])c1ccc(C2CNC(c3ccccc3)O2)cc1 (stereo not drawn) | i
Cc1ccc(C(=O)Nc2nc3ccc4nc(C)sc4c3s2)cc1 | i
Cn1nc(-c2ccc(Cl)cc2)c2cc(C(=O)NCc3ccc4c(c3)OCO4)sc21 | i
Cc1ccc2[nH]c(=O)nc(-c3ccccc3)c2c1 | i
Cc1cc(C=Nc2ccc(-c3nc4ccccc4o3)c(O)c2)c(O)c([N+](=O)[O-])c1 | 30%*
COc1ccc(C2C(C#N)=C(N)Oc3n[nH]c(C)c32)cc1OCc1ccccc1 (stereo not drawn) | i
O=[N+]([O-])c1cc(C(F)(F)F)ccc1N1CCN(S(=O)(=O)c2ccccc2)CC1 | i
O=S1(=O)NC(=NCCCCO)c2ccccc21 | i
Cc1nc(CN2CC(OCc3ccncc3)CN(Cc3ccc(F)cc3F)CC2=O)cs1 (stereo not drawn) | i
CC1=CC(=O)CC2C1(C)CCC(C)C2(C)CC/C(C)=C/C(=O)O (stereo not drawn) | i
N#Cc1c(N=CC2C(=O)c3ccccc3C2=O)sc2c1CCCC2 | i
CCN(CC)c1ccc(C2C(C#N)=C(N)OC3=C2C(=O)CC(C)(C)C3)cc1 (stereo not drawn) | i
O=C(/C=C/c1ccc2c(c1)OCO2)Nc1ccc2c(c1)OCO2 | i
Cc1ccc(C(=O)c2ccc(Cl)cc2)cc1[N+](=O)[O-] | 42%*
COc1cccc(C(=O)ON=C2C=CC(=O)C=C2)c1 | i
Cc1nc2ccccc2n1C(=O)c1ccccc1[N+](=O)[O-] | i
